Inconclusive results are not listed. Active and inactive are the calls of the source. Calls follow the shape of the dose curve; as a rule, active = well fitted inhibition curve with a large enough effect; inconclusive = small, poorly fitted or top-dose-only effect; inactive = flat fitted curve, though single readings scatter.

This test relates to CRL-7250. The test is described as follows: qHTS assay to identify novel small-molecules to repurpose for Merkel cell carcinoma treatment (AID 1296009). Also: nearly all actives have a fitted effect of over 60% in size. The settings on record: MCC and control cell lines, CellTiter-Glo viability, 72 h; series mostly up to 92 µM; activity change, negative = cytotoxicity: at the top concentration. An outline of the steps: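 Cells were treated for 72 hr at 37 degree celsius with compounds in 8- or 11-point dose response. Viability was read by CellTiter-Glo luminescence, normalized to no-cell (cytotoxicity) and DMSO controls.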
(In general: Quantitative high-throughput screening tests each substance at several concentrations.)
With `COc1cc(CCCO)ccc1O[C@@H]1O[C@H](CO)[C@@H](O)[C@H](O)[C@H]1O`, the result was inactive.

Consider `COc1cc(C(=O)O)ccc1OC1OC(CO)C(O)C(O)C1O` (stereo not drawn), for which the result was inactive. The same measure for `CC(C)(C)c1ccc(C(=O)Nc2cn3cc(-n4ccnc4)ccc3n2)cc1`: “inactive”; for `CC(C)C1CCC(C(=O)N[C@@H](Cc2ccccc2)C(=O)O)CC1` (stereo partly drawn): “inactive”; for `C=CC1C(OC2OC(CO)C(O)C(O)C2O)OC=C2C(=O)N3C(C(=O)O)Cc4c([nH]c5ccccc45)C3CC21` (stereo not drawn): “inactive [at 17.4 µM]”.

On to `O=C(NCc1nc2ccccc2c(=O)n1-c1ccc(F)cc1)Nc1ccc(Cl)c(C(F)(F)F)c1`, for which the result was inactive. Then `N#Cc1c[nH]c2c(C(=O)N3CCN(CCc4ccc(F)cc4)CC3)cccc12`, with “inactive”. The same measure for `N[C@@]1(C(=O)O)CC[C@H]2[C@H](C(=O)O)[C@H]21`: “inactive”. The same measure for `C=C1CC2C3(C)C(O)CC(=O)C(C)(C)C3C(OC(C)=O)C(OC(C)=O)C2(C)C2C(=O)OC(C)(C(=O)OC)C(=O)C12C` (stereo not drawn): “inactive [at 17.4 µM]”; for `CC(=O)OC[C@@]12[C@H](O)C[C@@H](C)[C@]3(C[C@@H](c4ccoc4)OC3=O)[C@H]1C[C@H](O)C[C@]21CO1`: “inactive [at 17.4 µM]”.

Turning to `NC(=O)c1ccc(F)c2c1C[C@@H](N(C1CCC1)C1CCC1)CO2`, the outcome was inactive. Then `CC1=C2C[C@H]3O[C@@]3(C)CCC3O[C@@]3(C)C[C@@]2(O)OC1=O` (stereo partly drawn), with “inactive”; and `C=C(C)[C@@H]1CC[C@]2(C)CC[C@]3(C)C(CCC4[C@@]5(C)CC[C@H](O)C(C)(C)C5CC[C@]43C)C12` (stereo partly drawn), with “inactive [at 17.4 µM]”.

Consider `COc1cc2ncnc(Nc3ccc(O)cc3)c2cc1OC`, for which the compound was classed as inactive. In the case of `CC(C)(O)c1ccc2c(c1)ncn2-c1cccc(-c2ccccc2C#N)c1`, the compound was classed as inactive. On to `O=C(NCC1(N2CCN(c3ccccc3)CC2)CCOCC1)c1cccnc1Sc1ccccc1`, for which the call was inactive. Consider `CCC(O)(C(=O)OCc1ccccc1NC(=O)CCC(=O)O)C(C)O` (stereo not drawn), for which the outcome was inactive.

As to `CC/C=C\CCO[C@@H]1O[C@H](CO[C@@H]2OC[C@H](O)[C@H](O)[C@H]2O)[C@@H](O)[C@H](O)[C@H]1O`, the compound was called inactive.

On to `CC(=O)OC1C(O)C2C(C)C3=CC(=O)OC3(O)CC2C2(C)CCCC(C)(CO)C12` (stereo not drawn), for which the “outcome” value was “inactive [at 17.4 µM]”. The same measure for `CCOc1nc2c(N)ncnc2n1CC`: “inactive”; for `Cc1ccc(-c2ccc3c(ccc4sc5c(c43)NC[C@@H](C)NC5=O)n2)cn1`: “inactive”. The same measure for `COC(=O)C(C)C1CCC2(C)C(=O)C=CC(C)(O)C2C1O` (stereo not drawn): “inactive”; for `CC1(C)O[C@H]2CC(=O)OC[C@@]23C1=C(O)C(=O)[C@]1(C)C3CC[C@@]2(C)[C@H](c3ccoc3)OC(=O)[C@H]3O[C@]321` (stereo partly drawn): “inactive [at 17.4 µM]”; for `O=C(O)c1ccccc1NC(=O)N1CCC(c2ccccc2C(F)(F)F)CC1`: “inactive”. The same measure for `CC1=C2C(=O)C=C(CO[C@@H]3O[C@H](CO)[C@@H](O)[C@H](O)[C@H]3O)[C@@H]2[C@H]2OC(=O)[C@H](C)[C@@H]2[C@@H](O)C1`: “inactive [at 17.4 µM]”; for `O=C(O)/C=C/c1ccc(O[C@@H]2O[C@H](CO)[C@@H](O)[C@H](O)[C@H]2O)cc1`: “inactive”. As for `CC1(C)NC2N(C1=O)c1ccccc1C2(O)CC(C(=O)O)n1cnc2ccccc2c1=O` (stereo not drawn), the “outcome” value is “inactive [at 17.4 µM]”. For `O=C(NCCCN1CCC2(CC1)OCc1ccccc12)[C@H]1CCCN1Cc1ccccc1`, the result was inactive. `COCC1OC(n2cnc3c(=O)[nH]cnc32)C(O)C1O` (stereo not drawn): the compound was called inactive. The same measure for `CCN(CCN(C)C)C(=O)CNCc1cc(C(N)=O)ccn1`: “inactive”; for `CCn1c(=O)n([C@H]2CCCN(c3nccc(-c4cc5ccccc5o4)n3)C2)c2ccccc21`: “inactive”; for `CC1(C)CC[C@]2(C(=O)O[C@@H]3O[C@H](CO)[C@@H](O)[C@H](O)[C@H]3O)CC[C@]3(C)C(=CCC4[C@@]5(C)C[C@@H](O)[C@H](O)[C@@](C)(CO)C5[C@H](O)C[C@]43C)C2[C@@H]1O` (stereo partly drawn): “inactive [at 17.4 µM]”.

`C/C=C/C=C/C(O)=C1/C(=O)[C@]2(C)C(=O)[C@@](C)(O)[C@H]1[C@H]([C@@]1(C)OC(=O)C(C)=C1O)[C@H]2C(=O)CC/C=C/C`: the “outcome” value is “inactive [at 17.4 µM]”. The same measure for `COc1cc([C@@H](O[C@@H]2O[C@H](CO)[C@@H](O)[C@H](O)[C@H]2O)[C@@H]2CO[C@H](c3ccc(O)c(OC)c3)[C@H]2CO)ccc1O`: “inactive [at 17.4 µM]”; for `C=C1C(=O)OC2/C=C(\C)CC/C=C(\C(=O)O)CC/C=C(\C)CCC12` (stereo not drawn): “inactive”. On to `C[C@@H]1O[C@@H](O[C@H]2[C@H](O[C@H]3CC[C@@]4(C)C(CC[C@]5(C)C4CC=C4[C@@H]6CC(C)(C)CC[C@]6(C(=O)O[C@@H]6OC[C@H](O)[C@H](O)[C@H]6O[C@@H]6O[C@@H](C)[C@H](O[C@@H]7O[C@H](CO)[C@@H](O)[C@H](O)[C@H]7O)[C@H](O)[C@H]6O)[C@H](O)C[C@]45C)C3(C)C)O[C@H](CO)[C@@H](O[C@@H]3OC[C@@H](O)[C@H](O)[C@H]3O)[C@@H]2O)[C@H](O)[C@H](O)[C@H]1O` (stereo partly drawn), for which the outcome is “inactive [at 9.27 µM]”. The same measure for `O=C(O)Cc1cc(I)c(Oc2ccc(O)c(I)c2)c(I)c1`: “inactive”; for `CCC(C)C(=O)O[C@@H]1[C@@H](O)[C@@H](O[C@H]2O[C@H](CO)[C@@H](O)[C@H](O)[C@H]2O)O[C@H](CO)[C@H]1O` (stereo partly drawn): “inactive [at 17.4 µM]”.
